# Test results from PubChem BioAssay (NCI).
# About 83,000 compounds went through this panel and 20% of them were active in at least one assay; those are over-represented in the sample as a whole.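 Cells were grown in 96-well plates and exposed to the test compound at a single concentration for 48 hours; results are reported as percent growth, with values below 10 considered active.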 Unmarked numbers belong to inactive results. Active and inactive are the calls of the source.
# Test system: CAKI-1 renal
# Assay: NCI-60 one-dose screen, 48 h (100 = growth as untreated, 0 = no growth, -100 = all killed)
# Conditions: 10 µM
# Description: Growth inhibition of the CAKI-1 human tumor cell line is measured as a screen for anti-cancer activity. Cells are grown in 96 well plates and exposed to the test compound for 48 hours. Compounds are tested at a single concentration, which is 10^-5 M for most compounds. The reported endpoint is percent growth (GI% or GIPRCNT), where numbers from 0 - 100% represent growth inhibition, and numbers from -100% - 0 represent cell death. For example, a value of 40 represents 60% growth inhibition. A value of 0 means no net growth occurred over the course of the experiment. A value of -40 indicates 40% of cells at the beginning of the experiment died by the end of the experiment. A value of -100 means all cells are dead at the end of the experiment.
# NCI-60 Human Tumor Cell Lines Screen was performed using the standard one-dose NCI protocol, which is described in more detail at https://dtp.cancer.gov/discovery_development/nci-60/default.htm.
# Compounds with GIPRCNT values below 10 were considered active. Activity score was based on GIPRCNT using the following formula: […]
# Score is 0 for GIPRCNT values of 100 or above, 50 for GIPRCNT values of 0, and 100 for GIPRCNT values of -100.
row,Structure (SMILES),growth
1,Cc1ccc(C)c(COc2cc(NC(=O)c3ccc4c(c3)OCO4)ccc2N(C)S(C)(=O)=O)c1,15.6%
2,C[C@@H](C[C@H](CCO)c1ccccc1)c1ccc2ccccc2c1,10.5%
3,CC(=O)Nc1cc2c(cc1Cl)Cc1cc(Cl)ccc1-2,75.6%
4,COc1ccc(C(=O)CC(CC(=O)c2ccc(OC)cc2)c2c(C)nn(-c3ccccc3)c2Cl)cc1,85.1%
5,CC(C)(C)OC(=O)N1CCc2c(sc3ncnc(N/N=C/c4ccccc4Br)c23)C1,54.4%
6,COc1cc(/C=C2\CCCC3C2=Nc2ccccc2NC3c2cc(OC)c(OC)c(OC)c2)cc(OC)c1OC (stereo not given),6.51% (active)
7,CCOC(=O)c1sc2ncnc(Nc3ccc(NC(=O)Nc4ccc(Cl)cc4)cc3)c2c1C,83.9%
8,COc1ccc(-c2nn(-c3cccc(Cl)c3)cc2-c2c(C#N)c(=O)n3[nH]c(-c4ccccc4)nc3c2C#N)cc1,62.9%
9,Nc1nc(Cl)nc2c1ncn2C1O[C@H](CO)[C@@H](O)[C@@H]1F (stereo not given in full),-25.9% (active)
10,CCOC(=O)c1sc2ncnc(Nc3ccc4c(cnn4C(=O)Nc4ccccc4)c3)c2c1C,83.9%
11,CCC(c1ccc(OC)cc1)C(CC)c1ccc(O)c(CN2CCN(C)CC2)c1 (stereo not given),41.1%
12,COc1ccc(C(=O)COc2cccc(/C=C3\Cc4ccccc4C3=O)c2)cc1,76.4%
13,CCOC(=O)C1=CSC2=NC3=C(CCC/C3=C\c3cc(OC)c(OC)c(OC)c3)C(c3cc(OC)c(OC)c(OC)c3)N12 (stereo not given),66.3%
14,COc1cc2c(cc1NC(=O)C(Cl)Cl)-c1ccc(NC(=O)C(Cl)Cl)cc1C2,-35.4% (active)
15,CCNc1nc(C(F)(F)F)nc2c1sc(=S)n2-c1ccccc1,93.6%
16,COc1cc(-c2csc(NC(=O)Nc3ccc(Cl)c(C(F)(F)F)c3)n2)cc(OC)c1OC,6.78% (active)
17,CC(C)(C)c1ccc(S(=O)(=O)Oc2ccc(NC(=O)C3CCCCC3)cc2)cc1,58.3%
18,Cc1c2c[n+](C(C)C)ccc2c(C)c2c1[nH]c1ccccc12,96%
19,C#CC(C)(O)[C@@H]1C[C@H](CC(=O)O)C1(C)C (stereo not given in full),96%
20,CC(C)[N+]1(C)C2CC[C@@H]1CC(OC(=O)C(CO)c1ccccc1)C2 (stereo not given in full),88.4%

row,Structure (SMILES),growth
1,COc1cc(NC(=O)C2=C(N3CCOCC3)/C(=C/c3ccc(Cl)cc3)CC2)cc(OC)c1OC,84.6%
2,O=C(O)c1ccc(-n2cc(CNc3ccc(Oc4ccccc4)cc3)c(-c3ccccc3)n2)cc1,86.4%
3,COc1cc(C(=O)/C(C)=C/c2c[nH]c3ccccc23)cc(OC)c1OC,34.1%
4,Nc1ccn(Cc2nnc(CCC(=O)c3nc4ccccc4[nH]3)o2)c(=O)n1,82.8%
5,CCCN(CCC)C(=O)[C@H](CC)[C@@H]1CC[C@@H](C)[C@@H]([C@H](C)[C@@H](O)[C@@H](C)C(=O)[C@H](CC)C2O[C@]3(C=C[C@@H](O)[C@]4(CC[C@@](C)([C@H]5CC[C@](O)(CC)[C@H](C)O5)O4)O3)[C@H](C)C[C@@H]2C)O1 (stereo not given in full),-8.15% (active)
6,Cc1cc(O)ccc1C1=NN(c2ccc(S(C)(=O)=O)cc2)C(=O)CC1,25.4%
7,OCC1OC(n2ccc3c(NO)ncnc32)C(O)C1O (stereo not given),1.77% (active)
8,CC(=O)N[C@H](C(=O)N[C@@H](CCCNC(=N)N)C(=O)N[C@@H](CCCCN)C(=O)N[C@@H](CCCNC(=N)N)C(=O)N[C@]1(C)CCC/C=C\CCC[C@@](C)(C(=O)N[C@@H](CC(C)C)C(=O)N[C@@H](CC(C)C)C(=O)N[C@@H](CCC(N)=O)C(=O)N[C@@H](CCC(=O)O)C(=O)N[C@@H](CCCNC(=N)N)C(=O)N[C@@H](CCC(=O)O)C(=O)N[C@@H](CC(C)C)C(=O)N[C@H](C(=O)N[C@@H](CCC(=O)O)C(N)=O)C(C)C)NC(=O)[C@H](CCCNC(=N)N)NC(=O)[C@H](CC(C)C)NC1=O)C(C)C,98.9%
9,C#C[C@]1(O)CCC2C3CCc4cc(OC5CCCC5)ccc4C3CC[C@@]21C (stereo not given in full),42%
10,COc1cc(C(=O)N2CCN(c3cc4c(cc3F)c(=O)c(C(=O)NO)cn4C3CC3)CC2)cc(OC)c1OC,94.4%
11,c1ccc(CCCCc2ccc3ccccc3n2)cc1,99.4%
12,CC(=O)OC1CC2C(C)(C)CCC[C@]2(C)C2=C1C(O)=C(C(C)C)C(=O)C2=O (stereo not given in full),-5.22% (active)
13,COc1nc2c(c(=O)n1C)CN(c1ccccc1)C(=O)C(C)N2 (stereo not given),100%
14,CSc1nc2c(c(=O)n1C)CN(Cc1ccccc1)C(=O)CN2,88.6%
15,COc1ccc2nc(Cl)c(Cn3nnc(Cc4ccccc4)n3)cc2c1,43.9%
16,NC1=NC(c2ccccc2)C2=C(N1)/C(=C/c1ccccc1)CCC2 (stereo not given),93.8%
17,CN(C)c1ccc(/C=N/NC(=O)c2cccc3ccccc23)c(Cl)c1,48.5%
18,Cc1cc(Br)nnc1Br,101%
19,OC(CCN1CCCC1)(c1ccccc1)C1CCCCC1 (stereo not given),95.7%
20,Cc1cc(C(C#N)c2ccc(Cl)cc2)c(Cl)cc1NC(=O)c1cc(I)cc(I)c1O (stereo not given),38.7%
